{"source": "PubChem BioAssay AID504942", "about": "(Broad Institute, 2011)", "note": "Measured potencies and affinities stand elsewhere. A number with no mark means an inactive call. The rule behind the calls is not given here."}
{"assay": "toxicity to human HeLa cells – cell-based, 48 h, plate reader, cherry-picks, cytotoxicity control, dose response (AID 504942)", "conditions": "series mostly up to 38 µM; activity change, negative = toxicity: at the top concentration", "units": {"activity change, negative = toxicity": "%"}}
{"smiles": "CC(C)(C)NC(=O)c1cc(Cl)ccc1[N+](=O)[O-]", "activity change, negative = toxicity": -3.32}
{"smiles": "O=[N+]([O-])c1ccc(N2CCCC2)nc1", "activity change, negative = toxicity": -11.1}
{"smiles": "CCOC(=O)c1ccc(-c2ccc(C=O)o2)cc1", "activity change, negative = toxicity": -9.6}
{"smiles": "Nc1ccc(OCc2ccccc2)cc1[N+](=O)[O-]", "activity change, negative = toxicity": -12.8}
{"smiles": "COC(=O)c1cc(-c2ccc(Br)cc2)on1", "activity change, negative = toxicity": -2.78}
{"smiles": "Cc1ccc(C(C#N)c2ccc(Cl)nn2)cc1", "note": "(centres undefined)", "activity change, negative = toxicity": 1.95}
{"smiles": "Cc1cc(S(=O)(=O)NCC2CC2)c(Cl)cc1Cl", "activity change, negative = toxicity": 7.44}
{"smiles": "CSC1=N/C(=C\\C=C\\c2cccs2)C(=O)S1", "activity change, negative = toxicity": 3.28}
{"smiles": "N#CC(c1ccc(Cl)nn1)c1c(F)cccc1Cl", "note": "(centres undefined)", "activity change, negative = toxicity": 5.99}
{"smiles": "CCCNS(=O)(=O)c1ccc(OC)c(Cl)c1Cl", "activity change, negative = toxicity": 1.84}
{"smiles": "Cn1cccc1C(C#N)c1cccc(F)c1C#N", "note": "(centres undefined)", "activity change, negative = toxicity": -6.29}
{"smiles": "COC(=O)c1cc(-c2ccc(OC)cc2)on1", "activity change, negative = toxicity": -7.79}
{"smiles": "CCOC(=O)CCCn1ncn2c(cc3occc32)c1=O", "activity change, negative = toxicity": 7.49}
{"smiles": "CCOC(=O)c1ccc(N2Cc3ccccc3C2=N)cc1", "activity change, negative = toxicity": 3.25}
{"smiles": "C=CCOC(=O)c1ccc(-n2cnc(C)n2)nc1", "activity change, negative = toxicity": 1.26}
{"smiles": "COc1ccc(C(C#N)c2ccc(Cl)nn2)cc1", "note": "(centres undefined)", "activity change, negative = toxicity": -3.69}
{"smiles": "CCOC1=CC(=O)OC(c2ccccc2)C1", "note": "(centres undefined)", "activity change, negative = toxicity": 3.44}
{"smiles": "Cc1ccc2scc(CN3CCCC3)c2c1", "activity change, negative = toxicity": -6.04}
{"smiles": "Clc1ccc2scc(CN3CCCC3)c2c1", "activity change, negative = toxicity": 6.28}
{"smiles": "O=[N+]([O-])c1ccc(N2CCCCC2)cc1", "activity change, negative = toxicity": -11}
{"smiles": "O=C(NC1CCCC1)c1cc(Cl)ccc1[N+](=O)[O-]", "activity change, negative = toxicity": -0.51}
{"smiles": "O=C(NC1CCSC1)c1cccc(Cl)c1", "note": "(centres undefined)", "activity change, negative = toxicity": 0.981}
{"smiles": "O=[N+]([O-])c1ccc(N2CCCCC2)nc1", "activity change, negative = toxicity": 7.32}
{"smiles": "C#CCSc1ncc(-c2ccccc2)cn1", "activity change, negative = toxicity": -1.75}
{"smiles": "N#CC(Sc1ccccn1)c1ccc(Cl)cc1", "note": "(centres undefined)", "activity change, negative = toxicity": 1.92}
{"smiles": "O=C(NC1CCS(=O)(=O)C1)c1cccc(Br)c1", "note": "(centres undefined)", "activity change, negative = toxicity": -10.4}
{"smiles": "O=C(c1cccc([N+](=O)[O-])c1)N1CC2C3C=CC(C3)C2C1", "note": "(centres undefined)", "activity change, negative = toxicity": 8.14}
{"smiles": "O=C(NC1CCCC1)c1cccc(Cl)c1", "activity change, negative = toxicity": -3.45}
{"smiles": "COc1ccccc1C(C#N)c1cccc(Cl)n1", "note": "(centres undefined)", "activity change, negative = toxicity": -6.54}
